Measurements published in PubChem BioAssay (NCATS).
Records with an inconclusive call do not appear. Active and inactive are the calls of the source. Unless noted, the call rests on the fitted dose curve; in most records, active means well fitted activation curve with a large enough effect in the main read-out, with a control signal flat (not every such curve was filed as active); inconclusive means small, poorly fitted or top-dose-only effect, or effect the other way, or a change in a side signal; inactive means flat fitted curve, though single readings scatter.

Biological target: Mitogen-activated protein kinase 10 (Mus musculus) (UniProt Q61831)
Assay: JNK3 AlphaScreen Assay (AID 530; active means well fitted curve in either direction with a large enough effect, not every such curve was filed as active;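 further: kinase came from lysate of stimulated human HepG2 cells; signal reports phosphorylation of biotinylated GST-cJun 1-79 at Ser73 with 10 µM ATP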)
Conditions: JNK3 lysate, c-Jun phosphorylation; series mostly up to 11.4 µM
How it was run: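 qHTS titrations with 15 min compound pre-incubation before adding ATP (10 uM final). Read-out: AlphaScreen of Ser73-phosphorylated biotin-GST-cJun using HepG2 lysate JNK3 activated by IL-1β and TNFα.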

Potency, inactive:
O=C1c2cccc([N+](=O)[O-])c2C(=O)N1c1ncn[nH]1
O=C1c2ccccc2C(=O)c2c1ccc(N1C(=O)c3ccccc3C1=O)c2-c1c(N2C(=O)c3ccccc3C2=O)ccc2c1C(=O)c1ccccc1C2=O
Cc1ccc(S(=O)(=O)OCC(=O)O)cc1
O=c1[nH]c(SCc2ccccc2[N+](=O)[O-])nc2nc[nH]c12
CC1(C)N=C(N)N=C(N)N1c1cccc(OCc2cccc(N)c2)c1
Cc1[nH]c(N)nc(=S)c1CCCNc1ccccc1
FC(F)(F)c1nc2nc(Cl)c(Cl)nc2n1CCCN1CCOCC1
CN(C)Cc1c[nH]c2nc[nH]c(=O)c12
Cc1cc(N2CCOCC2)nc2ccc(Cc3ccc4nc(N5CCOCC5)cc(C)c4c3)cc12
NS(=O)(=O)c1cc(C(=O)O)c(Cl)c([N+](=O)[O-])c1Cl
C[C@H](C(=O)c1ccncc1)c1ccccn1
CC(C)(C)c1ccc(-c2nnc(SCc3ccc(Cl)cc3)n2-c2cccc(C(F)(F)F)c2)cc1
c1ccc2sc(SCN(C3CCCCC3)C3CCCCC3)nc2c1
CC(C)(C)c1ccc(O)c(CN(Cc2cc(C(C)(C)C)ccc2O)C2CCCCC2)c1
C[N@@+]1(CC[N@@+]2(C)CCC[C@H]2c2cccnc2)CCC[C@@H]1c1cccnc1
CN(Cc1cc(Br)cc(Br)c1O)Cc1c(O)ccc2ccccc12
CN(C)CN1CSC(=S)N(CN(C)C)C1
CN(C)c1ncnc2c1ncn2CCn1cnc2c(N(C)C)ncnc21
O=S1(=O)CCN(c2ccccc2CC(c2c[nH]c3ccccc23)c2c[nH]c3ccccc23)CC1
Clc1ccc(CSC2=NCCN2)cc1Cl
Cn1c(=O)c(CCc2ccccc2)nc2cnc(N3CCNCC3)nc21
c1ccc(CO[C@H]2NCCN2Cc2ccccc2)cc1
O=C(O)c1ccccc1-c1ccccc1C(=O)Nc1ccc2c(c1)[nH]c(=O)c1ccccc12
COCCn1c(=O)c(-c2cc(F)cc(F)c2)nc2cnc(Oc3ccc(OC)cc3)nc21
O=c1c(-c2ccccc2)nc2cnc(Oc3ccccc3)nc2n1C1CC1
CN1CCN(CN2C(=O)C3C4C=CC(C3C2=O)C2C3C(=O)N(CN5CCN(C)CC5)C(=O)C3C42)CC1 (stereo not given)
NC[C@@H](O)CSCc1ccc(Cl)cc1
CC(=O)[C@H](C(=N)C#N)C(=O)Nc1ccccc1
Cc1cc(Cl)ccc1Nc1sc(C(=O)c2cc3cc(Cl)ccc3o2)c(N)c1C#N
CC(C)[C@@H]1O[C@H](/C=C\c2ccccc2)OCC1(C)C
C[C@@H](C(=O)O)/C(=C/c1ccc2c(c1)OCO2)C(=O)O
c1nnc(NCNc2nncs2)s1
S[C@@H]1CCCN(Cc2ccccc2)C1
NC(=O)N[C@H](CC(=O)O)C(=O)O
CC(=O)n1c(COS(C)(=O)=O)nc2ccccc21
c1ccc(CCN2CCN=C2Cc2ccccc2)cc1
NNC(=O)CCSc1ccccc1
O=C(O)CSc1n[nH]c(=O)[nH]c1=O
Cc1ccc(CSC(N)=Nc2ccccc2)cc1C
c1cncc(CNCc2cccnc2)c1

Biological target: 3',5'-cyclic-AMP phosphodiesterase 4B (Homo sapiens) (UniProt Q07343)
Sequence (Q07343 whole entry, looked up): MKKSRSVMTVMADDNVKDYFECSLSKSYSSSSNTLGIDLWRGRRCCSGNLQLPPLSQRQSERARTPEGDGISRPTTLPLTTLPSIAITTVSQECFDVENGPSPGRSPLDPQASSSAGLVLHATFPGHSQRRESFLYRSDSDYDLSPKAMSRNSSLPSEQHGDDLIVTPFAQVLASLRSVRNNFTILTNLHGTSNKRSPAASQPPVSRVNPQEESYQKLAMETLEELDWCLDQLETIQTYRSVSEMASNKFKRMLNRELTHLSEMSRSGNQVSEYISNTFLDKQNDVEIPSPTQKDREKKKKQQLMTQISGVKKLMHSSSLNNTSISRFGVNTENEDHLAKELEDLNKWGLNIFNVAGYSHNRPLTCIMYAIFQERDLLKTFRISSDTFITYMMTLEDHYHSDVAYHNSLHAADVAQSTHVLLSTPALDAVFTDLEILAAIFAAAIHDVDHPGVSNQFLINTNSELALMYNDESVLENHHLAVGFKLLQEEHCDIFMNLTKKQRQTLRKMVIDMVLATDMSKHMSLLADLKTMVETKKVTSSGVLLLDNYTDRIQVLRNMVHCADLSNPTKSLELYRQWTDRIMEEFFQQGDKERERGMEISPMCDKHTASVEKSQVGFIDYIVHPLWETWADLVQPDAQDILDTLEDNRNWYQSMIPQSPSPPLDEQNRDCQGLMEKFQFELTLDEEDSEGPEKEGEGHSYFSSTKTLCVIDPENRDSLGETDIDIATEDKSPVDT
Assay: qHTS Assay for Inhibitors of PDE-IV (AID 607)
Conditions: HEK293 ACTOne CNG channel cells, membrane potential fluorescence; series mostly up to 22.9 µM
How it was run: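 ACTOne HEK293 cells carry a modified cAMP-gated CNG channel and express endogenous PDE4; plated 1000 cells/well, compounds up to 22.9 uM final. Membrane-potential dye fluorescence (ex 535/em 590) was read; parental cells received 10 uM forskolin + 100 uM RO 20-1724.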

Potency, inactive:
O=C1c2cccc([N+](=O)[O-])c2C(=O)N1c1ncn[nH]1
O=C1c2ccccc2C(=O)c2c1ccc(N1C(=O)c3ccccc3C1=O)c2-c1c(N2C(=O)c3ccccc3C2=O)ccc2c1C(=O)c1ccccc1C2=O
Cc1ccc(S(=O)(=O)OCC(=O)O)cc1
O=c1[nH]c(SCc2ccccc2[N+](=O)[O-])nc2nc[nH]c12
CC1(C)N=C(N)N=C(N)N1c1cccc(OCc2cccc(N)c2)c1
Cc1[nH]c(N)nc(=S)c1CCCNc1ccccc1
FC(F)(F)c1nc2nc(Cl)c(Cl)nc2n1CCCN1CCOCC1
CN(C)Cc1c[nH]c2nc[nH]c(=O)c12
Cc1cc(N2CCOCC2)nc2ccc(Cc3ccc4nc(N5CCOCC5)cc(C)c4c3)cc12
NS(=O)(=O)c1cc(C(=O)O)c(Cl)c([N+](=O)[O-])c1Cl
C[C@H](C(=O)c1ccncc1)c1ccccn1
CC(C)(C)c1ccc(-c2nnc(SCc3ccc(Cl)cc3)n2-c2cccc(C(F)(F)F)c2)cc1
c1ccc2sc(SCN(C3CCCCC3)C3CCCCC3)nc2c1
CC(C)(C)c1ccc(O)c(CN(Cc2cc(C(C)(C)C)ccc2O)C2CCCCC2)c1
C[N@@+]1(CC[N@@+]2(C)CCC[C@H]2c2cccnc2)CCC[C@@H]1c1cccnc1
CN(Cc1cc(Br)cc(Br)c1O)Cc1c(O)ccc2ccccc12
CN(C)CN1CSC(=S)N(CN(C)C)C1
CN(C)c1ncnc2c1ncn2CCn1cnc2c(N(C)C)ncnc21
O=S1(=O)CCN(c2ccccc2CC(c2c[nH]c3ccccc23)c2c[nH]c3ccccc23)CC1
Clc1ccc(CSC2=NCCN2)cc1Cl
Cn1c(=O)c(CCc2ccccc2)nc2cnc(N3CCNCC3)nc21
c1ccc(CO[C@H]2NCCN2Cc2ccccc2)cc1
O=C(O)c1ccccc1-c1ccccc1C(=O)Nc1ccc2c(c1)[nH]c(=O)c1ccccc12
COCCn1c(=O)c(-c2cc(F)cc(F)c2)nc2cnc(Oc3ccc(OC)cc3)nc21
O=c1c(-c2ccccc2)nc2cnc(Oc3ccccc3)nc2n1C1CC1
CN1CCN(CN2C(=O)C3C4C=CC(C3C2=O)C2C3C(=O)N(CN5CCN(C)CC5)C(=O)C3C42)CC1 (stereo not given)
NC[C@@H](O)CSCc1ccc(Cl)cc1
CC(=O)[C@H](C(=N)C#N)C(=O)Nc1ccccc1
Cc1cc(Cl)ccc1Nc1sc(C(=O)c2cc3cc(Cl)ccc3o2)c(N)c1C#N
CC(C)[C@@H]1O[C@H](/C=C\c2ccccc2)OCC1(C)C
C[C@@H](C(=O)O)/C(=C/c1ccc2c(c1)OCO2)C(=O)O
c1nnc(NCNc2nncs2)s1
S[C@@H]1CCCN(Cc2ccccc2)C1
NC(=O)N[C@H](CC(=O)O)C(=O)O
CC(=O)n1c(COS(C)(=O)=O)nc2ccccc21
c1ccc(CCN2CCN=C2Cc2ccccc2)cc1
NNC(=O)CCSc1ccccc1
O=C(O)CSc1n[nH]c(=O)[nH]c1=O
Cc1ccc(CSC(N)=Nc2ccccc2)cc1C
c1cncc(CNCc2cccnc2)c1
